# Paper PMC7862700, “An all-to-all approach to the identification of sequence-specific readers for epigenetic DNA modifications on cytosine”
# Assays:
# Experiment in all cases: DAPPL (digital affinity profiling via proximity ligation, sequencing); 10 mM Tris-HCl pH 7.5, 50 mM NaCl, 1 mM DTT, 4% glycerol, room temperature, 30 min; GST-TFs on glutathione beads, 16-mer random dsDNA library, 0.1% formaldehyde crosslink after washing; high values mean tight binding
# [1] = biological target: T1, FLI1 (Homo sapiens, UniProt Q01543 1-452); conditions: protein: recombinant; tags: N-terminal GST; dsDNA, one strand shown
# T1 sequence: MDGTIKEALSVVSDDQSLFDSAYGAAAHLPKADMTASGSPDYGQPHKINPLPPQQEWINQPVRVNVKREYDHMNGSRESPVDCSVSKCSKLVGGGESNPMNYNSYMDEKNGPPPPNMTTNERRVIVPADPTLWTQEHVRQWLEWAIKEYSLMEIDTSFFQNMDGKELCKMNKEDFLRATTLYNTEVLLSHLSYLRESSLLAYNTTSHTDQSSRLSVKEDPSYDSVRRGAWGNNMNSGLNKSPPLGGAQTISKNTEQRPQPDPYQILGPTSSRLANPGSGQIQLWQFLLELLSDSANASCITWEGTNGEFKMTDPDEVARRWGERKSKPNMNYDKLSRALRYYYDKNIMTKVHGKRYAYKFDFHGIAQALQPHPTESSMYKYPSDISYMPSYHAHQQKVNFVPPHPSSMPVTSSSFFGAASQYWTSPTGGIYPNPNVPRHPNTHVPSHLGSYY
# Method in brief: (§1)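 Pools of DNA-barcoded human transcription factors, expressed in yeast as GST fusions on glutathione beads and combined with a tag-only sample, were incubated with 200 nmole of a 16-mer random double-stranded DNA library. Incubation took 30 min at room temperature in Tris/NaCl/DTT/glycerol buffer and was followed by washing, 0.1% formaldehyde crosslinking, proximity ligation (BsaI/T4 ligase, 1 h, 37 °C), PCR amplification and sequencing on an Illumina NextSeq500. Binding signal is the ratio of a hexamer's read frequency for a factor to its frequency for the tag-only sample.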
# [2] = biological target: T2, ELK1 (Homo sapiens, UniProt P19419 1-428); conditions: protein: recombinant; tags: N-terminal GST; dsDNA, one strand shown
# T2 sequence: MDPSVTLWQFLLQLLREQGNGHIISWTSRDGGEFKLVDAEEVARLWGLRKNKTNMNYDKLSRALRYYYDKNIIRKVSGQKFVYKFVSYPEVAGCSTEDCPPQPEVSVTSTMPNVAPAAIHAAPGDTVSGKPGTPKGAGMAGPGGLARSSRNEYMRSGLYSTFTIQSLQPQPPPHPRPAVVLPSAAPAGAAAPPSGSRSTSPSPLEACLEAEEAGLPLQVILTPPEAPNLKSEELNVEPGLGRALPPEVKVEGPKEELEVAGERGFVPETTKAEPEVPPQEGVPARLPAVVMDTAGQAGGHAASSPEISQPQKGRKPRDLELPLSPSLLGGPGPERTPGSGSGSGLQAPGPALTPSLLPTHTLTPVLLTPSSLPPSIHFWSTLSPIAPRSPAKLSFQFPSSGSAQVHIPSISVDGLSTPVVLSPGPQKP
# Method in brief: as §1
# [3] = biological target: T3, GABPA (Homo sapiens, UniProt Q06546 1-454); conditions: protein: recombinant; tags: N-terminal GST; dsDNA, one strand shown
# T3 sequence: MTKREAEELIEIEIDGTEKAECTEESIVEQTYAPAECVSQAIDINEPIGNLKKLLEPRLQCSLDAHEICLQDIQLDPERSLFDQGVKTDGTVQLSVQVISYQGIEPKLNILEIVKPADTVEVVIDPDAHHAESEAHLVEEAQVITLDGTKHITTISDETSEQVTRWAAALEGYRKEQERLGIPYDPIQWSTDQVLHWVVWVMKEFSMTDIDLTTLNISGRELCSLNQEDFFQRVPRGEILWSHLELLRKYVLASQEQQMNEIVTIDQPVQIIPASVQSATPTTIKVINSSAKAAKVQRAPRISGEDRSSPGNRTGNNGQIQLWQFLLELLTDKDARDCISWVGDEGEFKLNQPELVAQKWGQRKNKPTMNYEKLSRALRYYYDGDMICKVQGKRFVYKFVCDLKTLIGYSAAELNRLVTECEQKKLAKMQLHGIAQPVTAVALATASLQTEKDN
# Method in brief: as §1
# [4] = biological target: T4, ERG (Homo sapiens, UniProt P11308 1-479); conditions: protein: recombinant; tags: N-terminal GST; dsDNA, one strand shown
# T4 sequence: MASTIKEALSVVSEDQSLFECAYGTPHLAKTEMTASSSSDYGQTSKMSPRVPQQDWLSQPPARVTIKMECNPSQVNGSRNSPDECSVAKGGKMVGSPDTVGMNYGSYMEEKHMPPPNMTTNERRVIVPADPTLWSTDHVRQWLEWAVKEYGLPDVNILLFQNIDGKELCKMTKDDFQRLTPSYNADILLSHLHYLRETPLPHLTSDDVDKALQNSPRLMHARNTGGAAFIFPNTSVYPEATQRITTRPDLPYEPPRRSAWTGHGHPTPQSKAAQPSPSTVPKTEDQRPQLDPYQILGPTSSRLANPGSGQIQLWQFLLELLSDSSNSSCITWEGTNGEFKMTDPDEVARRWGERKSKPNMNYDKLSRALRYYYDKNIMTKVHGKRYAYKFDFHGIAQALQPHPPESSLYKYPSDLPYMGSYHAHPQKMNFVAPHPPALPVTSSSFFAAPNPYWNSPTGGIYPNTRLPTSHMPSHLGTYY
# Method in brief: as §1
# [5] = biological target: ELF1 (Homo sapiens, UniProt P32519 1-619); conditions: protein: recombinant; tags: N-terminal GST; dsDNA, one strand shown
# Chain of ELF1 (P32519 whole entry): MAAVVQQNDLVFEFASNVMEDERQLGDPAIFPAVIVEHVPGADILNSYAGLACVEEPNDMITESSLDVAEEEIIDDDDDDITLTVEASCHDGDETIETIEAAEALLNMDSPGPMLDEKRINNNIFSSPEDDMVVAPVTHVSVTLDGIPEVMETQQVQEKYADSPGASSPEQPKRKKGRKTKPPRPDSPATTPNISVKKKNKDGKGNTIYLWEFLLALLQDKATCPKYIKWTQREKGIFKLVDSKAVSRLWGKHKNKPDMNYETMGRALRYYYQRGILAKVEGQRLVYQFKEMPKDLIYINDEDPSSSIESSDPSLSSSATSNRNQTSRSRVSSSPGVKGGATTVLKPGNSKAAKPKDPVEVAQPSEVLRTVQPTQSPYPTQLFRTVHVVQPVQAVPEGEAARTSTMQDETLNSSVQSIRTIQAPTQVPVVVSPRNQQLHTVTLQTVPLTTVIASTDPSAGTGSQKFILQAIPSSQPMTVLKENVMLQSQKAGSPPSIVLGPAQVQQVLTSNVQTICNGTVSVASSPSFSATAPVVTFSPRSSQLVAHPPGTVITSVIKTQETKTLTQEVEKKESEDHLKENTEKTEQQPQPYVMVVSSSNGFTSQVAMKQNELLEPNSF
# Method in brief: as §1
# [6] = biological target: T5, EHF (Homo sapiens, UniProt Q9NZC4 1-300); conditions: protein: recombinant; tags: N-terminal GST; dsDNA, one strand shown
# T5 sequence: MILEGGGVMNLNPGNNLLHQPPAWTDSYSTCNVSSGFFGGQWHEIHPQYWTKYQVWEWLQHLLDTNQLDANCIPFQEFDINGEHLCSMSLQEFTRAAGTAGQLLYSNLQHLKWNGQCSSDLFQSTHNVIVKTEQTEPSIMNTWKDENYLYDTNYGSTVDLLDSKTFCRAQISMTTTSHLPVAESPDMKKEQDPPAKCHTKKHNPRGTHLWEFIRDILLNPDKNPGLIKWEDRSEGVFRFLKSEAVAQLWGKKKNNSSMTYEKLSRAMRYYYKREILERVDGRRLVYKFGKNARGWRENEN
# Method in brief: as §1
# [7] = biological target: SPI1 (Homo sapiens, UniProt P17947 1-270); conditions: protein: recombinant; tags: N-terminal GST; dsDNA, one strand shown
# Method in brief: as §1
# [8] = biological target: SPIB (Homo sapiens, UniProt Q01892 1-262); conditions: protein: recombinant; tags: N-terminal GST; dsDNA, one strand shown
# Chain of SPIB (Q01892 whole entry): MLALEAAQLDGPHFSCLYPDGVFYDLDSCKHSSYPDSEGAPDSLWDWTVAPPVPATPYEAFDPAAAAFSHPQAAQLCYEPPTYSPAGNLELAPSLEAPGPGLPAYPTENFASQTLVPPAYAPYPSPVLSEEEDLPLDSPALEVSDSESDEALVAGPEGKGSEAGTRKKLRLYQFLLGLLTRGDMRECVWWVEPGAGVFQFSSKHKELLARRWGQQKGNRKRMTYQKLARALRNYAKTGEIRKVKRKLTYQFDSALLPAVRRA
# Method in brief: as §1
# [9] = biological target: T6, ELK3 (Homo sapiens, UniProt P41970 1-407); conditions: protein: recombinant; tags: N-terminal GST; dsDNA, one strand shown
# T6 sequence: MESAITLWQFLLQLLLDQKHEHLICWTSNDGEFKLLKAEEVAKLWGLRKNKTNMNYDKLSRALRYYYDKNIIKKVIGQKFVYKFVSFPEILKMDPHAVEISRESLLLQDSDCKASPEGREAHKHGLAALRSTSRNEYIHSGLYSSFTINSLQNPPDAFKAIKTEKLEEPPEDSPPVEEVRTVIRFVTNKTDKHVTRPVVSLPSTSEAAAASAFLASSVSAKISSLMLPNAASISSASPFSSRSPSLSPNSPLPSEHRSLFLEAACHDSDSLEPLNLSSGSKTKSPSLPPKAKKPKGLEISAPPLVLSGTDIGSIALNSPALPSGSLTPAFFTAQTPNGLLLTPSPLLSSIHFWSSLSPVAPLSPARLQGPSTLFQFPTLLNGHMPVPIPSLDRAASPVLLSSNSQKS
# Method in brief: as §1
# [10] = biological target: T7, FEV (Homo sapiens, UniProt Q99581 1-238); conditions: protein: recombinant; tags: N-terminal GST; dsDNA, one strand shown
# T7 sequence: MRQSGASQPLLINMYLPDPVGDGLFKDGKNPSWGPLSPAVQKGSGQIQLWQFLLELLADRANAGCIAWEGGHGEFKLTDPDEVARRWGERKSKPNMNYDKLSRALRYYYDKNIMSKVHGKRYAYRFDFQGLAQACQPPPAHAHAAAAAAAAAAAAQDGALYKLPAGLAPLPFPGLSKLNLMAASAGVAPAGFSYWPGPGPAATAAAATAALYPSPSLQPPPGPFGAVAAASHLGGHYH
# Method in brief: as §1
# [11] = biological target: ETV5 (Homo sapiens, UniProt P41161 1-510); conditions: protein: recombinant; tags: N-terminal GST; dsDNA, one strand shown
# Chain of ETV5 (P41161 whole entry): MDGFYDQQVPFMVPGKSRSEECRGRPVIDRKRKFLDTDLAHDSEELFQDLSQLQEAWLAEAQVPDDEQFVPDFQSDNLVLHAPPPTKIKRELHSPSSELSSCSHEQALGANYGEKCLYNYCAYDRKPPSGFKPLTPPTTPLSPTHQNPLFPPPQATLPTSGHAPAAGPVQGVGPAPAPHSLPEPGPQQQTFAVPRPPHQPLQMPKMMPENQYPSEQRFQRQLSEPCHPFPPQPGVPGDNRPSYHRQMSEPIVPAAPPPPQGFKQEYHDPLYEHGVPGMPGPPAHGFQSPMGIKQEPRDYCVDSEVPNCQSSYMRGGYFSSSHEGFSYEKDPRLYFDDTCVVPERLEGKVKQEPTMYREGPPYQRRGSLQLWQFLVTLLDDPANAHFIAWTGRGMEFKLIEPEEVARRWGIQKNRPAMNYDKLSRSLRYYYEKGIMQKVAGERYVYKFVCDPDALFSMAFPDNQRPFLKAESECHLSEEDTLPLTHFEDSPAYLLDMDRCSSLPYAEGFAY
# Method in brief: as §1
# [12] = biological target: HSF1 (Homo sapiens, UniProt Q00613 1-529); conditions: protein: recombinant; tags: N-terminal GST; chain copies: 3; dsDNA, one strand shown
# Chain of HSF1 (Q00613 whole entry): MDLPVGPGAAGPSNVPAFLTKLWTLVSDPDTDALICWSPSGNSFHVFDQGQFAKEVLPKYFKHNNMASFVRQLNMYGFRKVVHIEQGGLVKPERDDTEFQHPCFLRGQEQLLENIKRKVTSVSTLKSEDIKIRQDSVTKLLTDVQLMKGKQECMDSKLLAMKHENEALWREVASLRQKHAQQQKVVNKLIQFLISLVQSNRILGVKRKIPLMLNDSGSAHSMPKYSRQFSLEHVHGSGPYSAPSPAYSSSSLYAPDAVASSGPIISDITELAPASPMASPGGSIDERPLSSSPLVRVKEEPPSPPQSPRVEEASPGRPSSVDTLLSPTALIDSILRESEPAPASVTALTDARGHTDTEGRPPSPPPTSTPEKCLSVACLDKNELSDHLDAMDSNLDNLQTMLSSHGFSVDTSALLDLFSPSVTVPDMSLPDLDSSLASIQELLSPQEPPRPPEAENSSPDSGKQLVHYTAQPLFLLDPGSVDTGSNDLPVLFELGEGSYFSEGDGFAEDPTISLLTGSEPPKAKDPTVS
# Method in brief: as §1
# [13] = biological target: T8, SPIC (Homo sapiens, UniProt Q8N5J4 1-248); conditions: protein: recombinant; tags: N-terminal GST; dsDNA, one strand shown
# T8 sequence: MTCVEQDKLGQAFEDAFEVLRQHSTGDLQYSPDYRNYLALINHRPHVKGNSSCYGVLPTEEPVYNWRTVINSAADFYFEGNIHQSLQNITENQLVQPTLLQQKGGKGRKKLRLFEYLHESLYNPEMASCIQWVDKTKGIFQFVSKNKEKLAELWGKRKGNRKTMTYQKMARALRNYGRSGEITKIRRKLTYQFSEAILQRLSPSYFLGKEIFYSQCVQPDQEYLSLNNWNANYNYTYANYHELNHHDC
# Method in brief: as §1
# [14] = biological target: ELF4 (Homo sapiens, UniProt Q99607 1-663); conditions: protein: recombinant; tags: N-terminal GST; dsDNA, one strand shown
# Chain of ELF4 (Q99607 whole entry): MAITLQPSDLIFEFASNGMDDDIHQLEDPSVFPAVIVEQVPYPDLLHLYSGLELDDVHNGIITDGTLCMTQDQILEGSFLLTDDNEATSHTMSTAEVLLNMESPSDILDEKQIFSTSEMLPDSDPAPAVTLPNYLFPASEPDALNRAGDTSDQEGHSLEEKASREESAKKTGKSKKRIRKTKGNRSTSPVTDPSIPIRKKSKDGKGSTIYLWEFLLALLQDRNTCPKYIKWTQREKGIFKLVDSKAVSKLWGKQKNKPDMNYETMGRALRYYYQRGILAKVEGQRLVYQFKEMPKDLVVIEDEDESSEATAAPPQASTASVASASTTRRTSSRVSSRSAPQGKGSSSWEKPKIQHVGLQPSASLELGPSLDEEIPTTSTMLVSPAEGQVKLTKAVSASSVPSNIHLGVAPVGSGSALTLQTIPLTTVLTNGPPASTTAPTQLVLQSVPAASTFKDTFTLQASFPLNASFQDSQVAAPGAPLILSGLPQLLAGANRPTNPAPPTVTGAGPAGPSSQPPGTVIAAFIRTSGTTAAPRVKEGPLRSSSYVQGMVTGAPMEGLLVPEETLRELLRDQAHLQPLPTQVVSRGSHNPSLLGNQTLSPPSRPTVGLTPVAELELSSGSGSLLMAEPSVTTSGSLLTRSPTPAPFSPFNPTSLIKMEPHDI
# Method in brief: as §1
# [15] = biological target: T9, ELK4 (Homo sapiens, UniProt P28324-2 1-405); conditions: protein: recombinant; tags: N-terminal GST; dsDNA, one strand shown
# T9 sequence: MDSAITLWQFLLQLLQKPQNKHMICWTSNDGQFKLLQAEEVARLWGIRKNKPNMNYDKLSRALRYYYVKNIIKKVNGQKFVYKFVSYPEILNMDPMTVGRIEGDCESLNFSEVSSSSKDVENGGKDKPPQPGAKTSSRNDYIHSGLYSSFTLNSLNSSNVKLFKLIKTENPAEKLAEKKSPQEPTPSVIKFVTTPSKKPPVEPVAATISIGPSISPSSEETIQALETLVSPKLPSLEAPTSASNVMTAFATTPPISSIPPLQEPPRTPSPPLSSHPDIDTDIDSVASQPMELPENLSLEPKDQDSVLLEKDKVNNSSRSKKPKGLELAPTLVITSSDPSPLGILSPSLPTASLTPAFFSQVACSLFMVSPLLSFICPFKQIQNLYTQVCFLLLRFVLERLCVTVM
# Method in brief: as §1
# [16] = biological target: T10, ETV2 (Homo sapiens, UniProt O00321 1-342); conditions: protein: recombinant; tags: N-terminal GST; dsDNA, one strand shown
# T10 sequence: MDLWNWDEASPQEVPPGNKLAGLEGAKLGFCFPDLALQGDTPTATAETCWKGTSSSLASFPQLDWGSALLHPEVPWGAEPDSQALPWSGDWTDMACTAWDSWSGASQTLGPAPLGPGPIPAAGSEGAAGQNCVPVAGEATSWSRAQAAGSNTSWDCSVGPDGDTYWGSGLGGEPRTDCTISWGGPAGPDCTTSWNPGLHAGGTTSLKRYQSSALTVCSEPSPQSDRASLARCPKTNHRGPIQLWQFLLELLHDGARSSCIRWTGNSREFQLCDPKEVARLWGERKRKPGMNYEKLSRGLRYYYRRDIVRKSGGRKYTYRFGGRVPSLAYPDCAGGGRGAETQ
# Method in brief: as §1
# [17] = biological target: T11, ELF3 (Homo sapiens, UniProt P78545 1-371); conditions: protein: recombinant; tags: N-terminal GST; dsDNA, one strand shown
# T11 sequence: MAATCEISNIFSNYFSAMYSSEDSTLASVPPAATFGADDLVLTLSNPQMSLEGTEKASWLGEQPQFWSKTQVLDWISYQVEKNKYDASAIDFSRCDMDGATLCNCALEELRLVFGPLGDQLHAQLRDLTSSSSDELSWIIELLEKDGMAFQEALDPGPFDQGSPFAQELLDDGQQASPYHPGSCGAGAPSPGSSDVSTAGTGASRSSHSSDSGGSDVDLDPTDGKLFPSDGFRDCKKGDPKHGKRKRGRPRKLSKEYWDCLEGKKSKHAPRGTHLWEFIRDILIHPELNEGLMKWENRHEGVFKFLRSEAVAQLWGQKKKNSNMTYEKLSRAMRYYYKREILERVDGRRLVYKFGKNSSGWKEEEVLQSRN
# Method in brief: as §1
# [18] = biological target: CRX (Homo sapiens, UniProt O43186 1-299); conditions: protein: recombinant; tags: N-terminal GST; dsDNA, one strand shown
# Chain of CRX (O43186 whole entry): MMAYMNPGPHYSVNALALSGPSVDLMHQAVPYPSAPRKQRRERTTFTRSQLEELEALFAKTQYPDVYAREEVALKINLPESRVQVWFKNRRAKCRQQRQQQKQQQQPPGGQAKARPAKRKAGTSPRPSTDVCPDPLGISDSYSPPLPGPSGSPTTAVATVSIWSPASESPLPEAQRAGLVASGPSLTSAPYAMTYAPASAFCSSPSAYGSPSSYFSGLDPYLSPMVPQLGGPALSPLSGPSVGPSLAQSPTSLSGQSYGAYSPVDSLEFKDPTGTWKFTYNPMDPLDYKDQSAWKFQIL
# Method in brief: as §1
# [19] = biological target: ETV1 (Homo sapiens, UniProt P50549 1-477); conditions: protein: recombinant; tags: N-terminal GST; dsDNA, one strand shown
# Chain of ETV1 (P50549 whole entry): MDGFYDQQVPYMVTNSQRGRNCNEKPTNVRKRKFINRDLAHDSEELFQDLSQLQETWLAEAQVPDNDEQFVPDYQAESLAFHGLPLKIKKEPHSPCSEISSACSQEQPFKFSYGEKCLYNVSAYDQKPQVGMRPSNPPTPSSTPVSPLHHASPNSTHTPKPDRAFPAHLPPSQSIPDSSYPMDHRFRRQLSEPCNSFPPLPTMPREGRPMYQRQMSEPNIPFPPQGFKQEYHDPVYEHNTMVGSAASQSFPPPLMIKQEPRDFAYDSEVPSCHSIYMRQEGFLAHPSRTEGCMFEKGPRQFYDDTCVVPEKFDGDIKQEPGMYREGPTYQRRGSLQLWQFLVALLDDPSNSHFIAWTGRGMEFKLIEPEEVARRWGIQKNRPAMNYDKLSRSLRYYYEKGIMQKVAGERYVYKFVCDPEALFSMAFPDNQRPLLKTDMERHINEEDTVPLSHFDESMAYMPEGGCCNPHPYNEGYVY
# Method in brief: as §1
sequence,measurement,setting,value
TCTTAC,binding signal,[1],"1.29 fold enrichment (6-mer frequency, TF over GST control)"
same,binding signal,[2],"1.36 fold enrichment (6-mer frequency, TF over GST control)"
same,binding signal,[3],"1.33 fold enrichment (6-mer frequency, TF over GST control)"
same,binding signal,[4],"1.23 fold enrichment (6-mer frequency, TF over GST control)"
same,binding signal,[5],"1.32 fold enrichment (6-mer frequency, TF over GST control)"
same,binding signal,[6],"1.2 fold enrichment (6-mer frequency, TF over GST control)"
same,binding signal,[7],"1.26 fold enrichment (6-mer frequency, TF over GST control)"
same,binding signal,[8],"1.26 fold enrichment (6-mer frequency, TF over GST control)"
same,binding signal,[9],"1.3 fold enrichment (6-mer frequency, TF over GST control)"
same,binding signal,[10],"1.23 fold enrichment (6-mer frequency, TF over GST control)"
same,binding signal,[11],"1.28 fold enrichment (6-mer frequency, TF over GST control)"
same,binding signal,[12],"1.23 fold enrichment (6-mer frequency, TF over GST control)"
same,binding signal,[13],"1.29 fold enrichment (6-mer frequency, TF over GST control)"
same,binding signal,[14],"1.27 fold enrichment (6-mer frequency, TF over GST control)"
same,binding signal,[15],"1.34 fold enrichment (6-mer frequency, TF over GST control)"
same,binding signal,[16],"1.39 fold enrichment (6-mer frequency, TF over GST control)"
same,binding signal,[17],"1.13 fold enrichment (6-mer frequency, TF over GST control)"
same,binding signal,[18],"1.7 fold enrichment (6-mer frequency, TF over GST control)"
same,binding signal,[19],"1.32 fold enrichment (6-mer frequency, TF over GST control)"
